Screens (PubChem)
Sampled rows, rich in hits. Any-hit rate of the full collection: about 5%.
HCMV inh = inhibitors of human cytomegalovirus; AID 1259415; hit rate 4.5% among 410,000; activity change, negative = inhibition, % at 57.5 µM; HFF cells, HCMV-luciferase reporter, 72 h; active compounds read low; in the data active means activity change below about -60%; inconclusive means no clear call, values can overlap the other calls; inactive means above about -39%
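Compounds were evaluated in HFFs infected with an HCMV luciferase reporter virus (MOI 1 PFU/cell). Luciferase in lysates collected 72 h post infection served as the replication measure.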
Vaccinia Venus = inhibitors of vaccinia virus (Venus reporter) | Potency, µM (highest dose often 36.5 µM), inactives show at the highest dose activity change, negative = inhibition, actives largely listed as inhibitors | Vaccinia virus Venus reporter expression, fluorescence | AID 720580 | hit rate 0.46% among 330,000; calls by dose curve; tested in A549 cells; further: potency means the concentration at half of the fitted maximal effect; nearly all actives have a fitted effect of over 30% in size
Vaccinia mCherry = vaccinia inhibition (mCherry reporter); Vaccinia virus mCherry reporter infection, fluorescence; Potency, µM (top dose mostly 36.5 µM), for the others: at the top dose activity change, negative = inhibition, actives largely listed as inhibitors; hit rate 0.63% among 310,000; AID 720579; calls by dose curve; tested in A549 cells; further: potency means the concentration at half of the fitted maximal effect; nearly all actives have a fitted effect of over 35% in size
LmPK inh = blocks Leishmania mexicana pyruvate kinase activity | AID 1721 | Q27686 | hit rate 0.37% among 290,000 | Potency, µM (doses to about 57.5 µM), for inactives: at the highest dose activity change, negative = inhibition, hits mostly inhibitors | purified LmPK, Kinase-Glo ATP luminescence, 1 h; further: potency means the concentration at half of the fitted maximal effect
Target sequence (Q27686 whole entry, looked up): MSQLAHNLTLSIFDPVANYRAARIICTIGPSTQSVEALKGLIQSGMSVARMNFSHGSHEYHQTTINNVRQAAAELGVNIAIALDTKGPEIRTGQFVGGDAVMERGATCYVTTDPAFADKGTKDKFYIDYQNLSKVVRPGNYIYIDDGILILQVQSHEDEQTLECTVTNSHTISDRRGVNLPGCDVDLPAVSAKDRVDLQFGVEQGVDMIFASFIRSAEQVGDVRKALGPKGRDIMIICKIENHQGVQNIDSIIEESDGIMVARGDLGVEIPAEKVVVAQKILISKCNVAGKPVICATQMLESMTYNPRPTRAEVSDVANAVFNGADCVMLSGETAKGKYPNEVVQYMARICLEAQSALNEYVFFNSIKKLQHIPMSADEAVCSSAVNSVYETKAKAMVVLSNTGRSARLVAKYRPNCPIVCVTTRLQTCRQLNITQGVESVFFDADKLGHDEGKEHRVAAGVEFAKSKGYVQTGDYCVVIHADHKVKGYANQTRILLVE
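Screened at intermediate enzyme activity to detect both inhibitors and activators: LmPK at 0.1 nM, with a 0.5 nM enzyme column as activation reference. PEP 0.5 mM, ADP 0.1 mM; ATP detected by luminescence after 1 h.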
Tb PYK inh = inhibitors of Trypanosoma brucei pyruvate kinase | Q57TT1 | TbPYK enzyme, Kinase-Glo Plus ATP luminescence, 45 min | Potency, µM (top dose mostly 76.8 µM), for the others: at the top dose activity, negative = inhibition, most hits filed as inhibitors | hit rate 0.12% among 410,000 | AID 624173; further: potency means the concentration at half of the fitted maximal effect; nearly all actives have a fitted effect of over 50% in size
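In this concentration-response screen, enzyme-free wells defined baseline while DMSO plates tracked drift. Each reaction combined TbPYK, substrate, compound and 130 uM ADP for 45 min at room temperature. Kinase-Glo Plus luminescence gave the signal.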
The depositor's hits bear a star; i = inactive; u = inconclusive; x = no result shown; [ ] = remark or other dose. Unless noted, the call rests on the fitted dose curve; in most records, active means well fitted curve in the direction sought with a large enough effect; inconclusive means small, poorly fitted or top-dose-only effect, or another doubt; inactive means no such curve, though single readings can be large; an effect the other way counts as inactive or inconclusive. On the % scale 0 is the no-effect control and ±100 the full control effect.

SMILES	HCMV inh	Vaccinia Venus	Vaccinia mCherry	LmPK inh	Tb PYK inh
CCCCCSc1cc(OC)c(CCNC)cc1OC	-24	u	x	-2%	-1%
COC(=O)C1=C(C)N(c2cccc(C)c2)C(=O)/C1=C\c1cccs1	-99*	6%	x	1%	-4%
Cn1c(/C=C/N(Cc2ccccc2)c2ccccc2)c([N+](=O)[O-])c(=O)n(C)c1=O	-5	x	x	2%	-4%
N=c1c2c(n(Cc3cccc(Cl)c3)c3c1CCC3)CCCC2	-95*	u	-21%	1%	3%
CCc1nnc(N/N=C\c2ccc(OC(C)=O)c(OC)c2)n1N	-4	x	x	-2%	-7%
CCN(CC)CCC(=O)N1c2ccccc2Sc2ccc(C(F)(F)F)cc21	-85*	x	x	x	0%
O=S(=O)(CCN1CCSCC1)c1ccccc1	35	u	13µM*	-6%	1%
Cc1cccc(NC(=S)/N=C(\N)Nc2nc(C)c3ccccc3n2)c1	u	-20%	u	3%	1%
CN(C)c1ccc(/C=C/C=C2/C=Cc3ccccc32)cc1	x	-13%	1%	x	x
OCC[n+]1ccc(/C=C/c2c[nH]c3ccccc23)cc1	-99*	-11%	-16%	-1%	-21%
Cc1cc(C)c(NC(=O)Cn2nnc(C(=O)Nc3ccc(F)cc3F)c2N)c(C)c1	-28	u	-17%	7%	-3%
O=C(NC1CCCC1)c1c(O)nc2sccn2c1=O	3	-10%	-16%	x	-3%
CC[N+]1(C)[C@@H]2CC[C@H]1CC(OC(=O)[C@H]1CCC(C(=O)OC3C[C@H]4CC[C@@H](C3)[N+]4(C)CC)(c3ccccc3)c3ccccc31)C2 (stereo not given in full)	-69*	-10%	-17%	x	-7%
O=C1C=C(c2c(O)ccc3ccccc23)c2ccccc2C1=O	-97*	11µM*	10µM*	x	-12%
c1ccc2c(Nc3nnc(-c4ccncc4)s3)cccc2c1	-21	-10%	-22%	-4%	-4%
COc1ccccc1N(Cc1ccccc1)S(=O)(=O)c1cccc(C(=O)Nc2cc(C)ccn2)c1	-90*	-22%	i	-26%	-2%
CN(C(=O)CC1C(=O)NCCN1CC1CCCCC1)C1CCOCC1 (stereo not given)	-22	-13%[7.34 µM]	i[7.34 µM]	3%	1%
CCN1CCN(CCNC(=O)c2cn(Cc3ccccc3F)nn2)CC1	3	-11%	-4%	1%	-9%
O=c1c2cnn(-c3ccc(Cl)cc3)c2ncn1Cc1cccc(C(F)(F)F)c1	4	-8%	-3%	x	7%
COc1cccc(-c2csc(N3CCN(C(=O)Nc4ccccc4OC)CC3)n2)c1	47	x	x	3%	-15%
CN(C)CCNC(=O)C1CCN(Cc2cc3ccccc3n2Cc2ccccc2)CC1	-101*	-10%	-9%	x	-4%
COc1ccc(-c2csc(NC(=O)c3c(OC)cccc3OC)n2)cc1	-16	-16%	u	1%	-3%
Cc1c(C=O)c(C=O)c(C)n1Cc1ccccc1	-81*	-1%	-5%	-1%	-1%
O=C(N/N=C/c1cc([N+](=O)[O-])ccc1O)c1cccc(N2CCCC2=O)c1	11	-2%	6.3µM*	0%	0%
COc1ccc(-c2n[nH]c(=S)n2CC(C)C)cc1	23	x	x	28µM*	u
SMILES	HCMV inh	Vaccinia Venus	Vaccinia mCherry	LmPK inh	Tb PYK inh
CCCCOc1ccc(CSc2nc(C)[nH]c2[N+](=O)[O-])cc1[N+](=O)[O-]	1	-19%	i	0%	10%
O=C(O)c1[nH]c2ccc([N+](=O)[O-])cc2c1-c1ccccc1	61	-11%	i	-2%	4%
CCn1c(CSc2nc(C)cc(C)n2)nnc1SCC(=O)Nc1nc(-c2ccccc2)cs1	-1	x	x	-4%	-6%
N#C/C(=C/c1ccc(N2CCOCC2)o1)c1nc2ccccc2[nH]1	107	i	x	-18%	-1%
COc1ccc(N/N=C(/C(N)=O)C2=NC(C)(C)Cc3ccccc32)cc1	-92*	u	14µM*	2%	-5%
CN(C)CCCN1c2ccccc2CCc2ccc(Cl)cc21	-67*	-26%	-13%	6%	4%
C=C(C)C(=O)OC1(C(F)(F)F)Oc2cc(C)ccc2NC1=O (stereo not given)	-95*	-17%	-23%	6%	0%
Cc1cccc(C)c1NC(=O)C(=O)NCC1CCCN1S(=O)(=O)c1ccccc1 (stereo not given)	-30	-9%	u	x	2%
COc1ccc(OC)c(C2=NO[C@@](CC(=O)O)(C(=O)Nc3ccc4c(c3)OCCO4)C2)c1	-100*	-16%	-14%	0%	4%
CC(C)c1ccc2occ(CC(=O)N(Cc3ccc(F)cc3)C3CCS(=O)(=O)C3)c2c1 (stereo not given)	-64*	-16%	-21%	x	4%
O=C(c1ccc(CS(=O)(=O)c2ccc(Br)cc2)o1)N1CCN(c2ccc(F)cc2)CC1	0	-9%	-8%	4%	4%
COCCN(C(=O)COC(=O)CSc1ccc(Cl)cc1)c1c(N)n(CC(C)C)c(=O)[nH]c1=O	-24	-13%	i	x	-5%
CC(/C=C/c1cccc([N+](=O)[O-])c1)=N/NC(=O)c1cccnc1	-62*	-22%	-24%	2%	-8%
CCOc1ccc(NCc2cccn2-c2nnc(N3CCC(C(=O)NCCc4ccc(OCC)c(OCC)c4)CC3)s2)cc1	-80*	u	u	x	-8%
O=C(CN1C(=O)c2ccccc2C1=O)Nc1cccc([N+](=O)[O-])c1	-25	2%	0%	7%	-3%
CN(CC(=O)Nc1ccc(Cl)c(C(F)(F)F)c1)C(=O)Cc1n[nH]c(=O)c2ccccc12	-73*	u	-26%	x	-4%
NC(=S)N=Nc1c(O)[nH]c2c(Cl)cc(Cl)cc12	16	u	u	x	0%
COc1ccc2nc(C)cc(Nc3ccc(N4CCOCC4)cc3)c2c1	-86*	-26%	-2%	0%	2%
O=C(N/C(=C/c1ccc(Cl)cc1)C(=O)N1CCOCC1)c1ccccc1	-78*	-11%	i	-3%	2%
N#Cc1c(NC(=O)c2ccc(Cn3cc(Br)cn3)o2)sc2c1CCCCC2	15	u	-13%	4%	-2%
Cc1nc([N+](=O)[O-])c(Br)n1CC(=O)c1ccc2ccccc2c1	70	1.6µM*	1.1µM*	8%	5%
CC(C)(C)c1ccc(C(=O)NCc2cccnc2)cc1	67	x	x	-7%	-6%
CCOc1ccc(N(CC(=O)Nc2ccccc2C)S(=O)(=O)c2c(C)noc2C)cc1	-69*	-21%	-3%	1%	1%
COc1cc(C(=S)N2CCCC2)ccc1OS(=O)(=O)c1ccc(NC(C)=O)cc1	-36	x	x	-2%	1%
